Drawing on publication PMC10812921, “Transcriptional Coactivator BOB1 (OBF1, OCA-B) Modulates the Specificity of DNA Recognition by the POU-Domain Factors OCT1 and OCT2 in a Monomeric Configuration”, this text covers binding signal for 39 sequences.

The first test deals with POU1 (OCT1 POU domain) (human, UniProt P14859 260-458). Nature of the test: EMSA-SELEX-seq; no BOB1; 20 mM Tris-HCl pH 7.6, 140 mM NaCl, 10% glycerol, 0.5 mM EDTA, 0.05% Triton X-100, 0.1 mg/mL BSA, 0.1 mg/mL poly(dI-dC), 5 mM DTT, room temperature, 20 min; high values mean tight binding. Conditions: protein: recombinant; dsDNA, one strand shown. The method, boiled down: (§1)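 In this selection, tagged POU-domain proteins from E. coli BL21, purified under denaturing conditions and renatured, were bound to a PCR-amplified double-stranded random 35-nt library with or without coactivator protein. Reactions held 30 ng protein, 300 ng library and, where used, 28 ng coactivator protein in 20 μL Tris–HCl pH 7.6 binding buffer for 20 min at RT. Complex bands were cut from native 6% PAGE, eluted and PCR-amplified over four rounds, then Illumina-sequenced, and binding preference is the percentage of sequenced 8-mers matching a motif pattern.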
Chain of POU1 (OCT1 POU domain) (P14859 260-458): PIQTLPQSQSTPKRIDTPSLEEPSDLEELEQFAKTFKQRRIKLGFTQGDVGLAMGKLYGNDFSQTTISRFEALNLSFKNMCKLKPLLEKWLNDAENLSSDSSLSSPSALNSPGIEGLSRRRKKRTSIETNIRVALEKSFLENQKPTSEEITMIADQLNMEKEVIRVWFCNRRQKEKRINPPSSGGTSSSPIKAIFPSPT
As to ATGTTAAA, the binding signal is 0.212 % of ANNNNAAN 8-mers.
Same read-out and setting: under ACGCGAAC stands 0.0103 % of ANNNNAAN 8-mers; under ATTAGAAC, 0.0427 % of ANNNNAAN 8-mers.
For the sequence AGAATAAC, the binding signal is 0.0534 % of ANNNNAAN 8-mers.
Take ACAGGAAA: the binding signal was 0.0526 % of ANNNNAAN 8-mers.
The same measure, in the same setting: the figure for AATAGAAT is 0.113 % of ANNNNAAN 8-mers; for ATGCCAAA it is 0.0458 % of ANNNNAAN 8-mers; for AATACAAC it is 0.0412 % of ANNNNAAN 8-mers.
With AGCATAAG, the binding signal is 0.105 % of ANNNNAAN 8-mers.
For the sequence AGATCAAT, the binding signal is 0.0465 % of ANNNNAAN 8-mers.
Turning to ATCCAAAC, the binding signal is 0.0233 % of ANNNNAAN 8-mers.
For AGAGTAAT, the binding signal is 0.0648 % of ANNNNAAN 8-mers.
On to AAAACAAT, for which the binding signal was 0.0736 % of ANNNNAAN 8-mers.
For ACCTTAAG, the binding signal was 0.0198 % of ANNNNAAN 8-mers.
For the sequence ACTTTAAA, the binding signal is 0.0713 % of ANNNNAAN 8-mers.
On to ACGGTAAT, for which the binding signal was 0.0984 % of ANNNNAAN 8-mers.
Still for that read-out and setting: the figure for AACTGAAA is 0.0358 % of ANNNNAAN 8-mers; for AAGCGAAG it is 0.0271 % of ANNNNAAN 8-mers; for AGTTCAAA it is 0.0355 % of ANNNNAAN 8-mers.
For ACGGGAAC, the binding signal is 0.0225 % of ANNNNAAN 8-mers.
AGTCGAAA: the binding signal was 0.0431 % of ANNNNAAN 8-mers.
For the sequence AGCAAAAC, the binding signal was 0.0481 % of ANNNNAAN 8-mers.
As for AATATAAT, the binding signal is 0.213 % of ANNNNAAN 8-mers.
With AATGGAAT, the binding signal was 0.138 % of ANNNNAAN 8-mers.
As to ATCTCAAG, the binding signal was 0.0313 % of ANNNNAAN 8-mers.
In the case of AAAGCAAG, the binding signal was 0.04 % of ANNNNAAN 8-mers.
Regarding AGGAGAAC, the binding signal was 0.0275 % of ANNNNAAN 8-mers.
For ACATCAAC, the binding signal was 0.0172 % of ANNNNAAN 8-mers.
For ATCGAAAG, the binding signal is 0.0294 % of ANNNNAAN 8-mers.
Consider AATGTAAA, for which the binding signal is 0.614 % of ANNNNAAN 8-mers.
In the case of ACAAAAAG, the binding signal was 0.0549 % of ANNNNAAN 8-mers.
On to ATAACAAG, for which the binding signal was 0.0458 % of ANNNNAAN 8-mers.
On to ATTCCAAG, for which the binding signal was 0.045 % of ANNNNAAN 8-mers.
The same measure, in the same setting: the figure for ACGAGAAT is 0.0492 % of ANNNNAAN 8-mers; for ATTACAAG it is 0.0515 % of ANNNNAAN 8-mers; for ATCCAAAG it is 0.0427 % of ANNNNAAN 8-mers.
Regarding ATGACAAG, the binding signal is 0.0404 % of ANNNNAAN 8-mers.
In the case of ATATCAAT, the binding signal was 0.117 % of ANNNNAAN 8-mers.
Consider ATTATAAG, for which the binding signal was 0.121 % of ANNNNAAN 8-mers.

Another test concerns the target T1, POU2 (OCT2 POU domain) (human, UniProt P09086 175-386).
T1 sequence: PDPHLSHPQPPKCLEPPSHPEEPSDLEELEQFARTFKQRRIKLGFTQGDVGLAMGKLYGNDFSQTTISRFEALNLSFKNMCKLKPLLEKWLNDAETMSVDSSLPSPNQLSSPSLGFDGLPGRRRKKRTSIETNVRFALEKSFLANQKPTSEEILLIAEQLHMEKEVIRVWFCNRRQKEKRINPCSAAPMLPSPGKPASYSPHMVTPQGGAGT
The test is described as above. Conditions: protein: recombinant; dsDNA, one strand shown. A digest of the protocol:
as §1
On to ATGTTAAA, for which the binding signal is 0.216 % of ANNNNAAN 8-mers.
As to ACGCGAAC, the binding signal was 0.0121 % of ANNNNAAN 8-mers.
ATTAGAAC: the binding signal was 0.0564 % of ANNNNAAN 8-mers.
On the same count and under the same terms, the figure for AGAATAAC is 0.0673 % of ANNNNAAN 8-mers; for ACAGGAAA it is 0.0506 % of ANNNNAAN 8-mers.
Take AATAGAAT: the binding signal was 0.136 % of ANNNNAAN 8-mers.
Regarding ATGCCAAA, the binding signal is 0.0501 % of ANNNNAAN 8-mers.
AATACAAC: the binding signal was 0.0403 % of ANNNNAAN 8-mers.
Take AGCATAAG: the binding signal is 0.129 % of ANNNNAAN 8-mers.
The same measure, in the same setting: the figure for AGATCAAT is 0.0432 % of ANNNNAAN 8-mers; for ATCCAAAC it is 0.0178 % of ANNNNAAN 8-mers.
For AGAGTAAT, the binding signal is 0.0777 % of ANNNNAAN 8-mers.
In the case of AAAACAAT, the binding signal is 0.0604 % of ANNNNAAN 8-mers.
ACCTTAAG: the binding signal was 0.0219 % of ANNNNAAN 8-mers.
On to ACTTTAAA, for which the binding signal is 0.0817 % of ANNNNAAN 8-mers.
As for ACGGTAAT, the binding signal was 0.143 % of ANNNNAAN 8-mers.
On the same count and under the same terms, the figure for AACTGAAA is 0.0386 % of ANNNNAAN 8-mers; for AAGCGAAG it is 0.027 % of ANNNNAAN 8-mers; for AGTTCAAA it is 0.0357 % of ANNNNAAN 8-mers.
For ACGGGAAC, the binding signal is 0.027 % of ANNNNAAN 8-mers.
On to AGTCGAAA, for which the binding signal is 0.0414 % of ANNNNAAN 8-mers.
In the case of AGCAAAAC, the binding signal is 0.0449 % of ANNNNAAN 8-mers.
For the sequence AATATAAT, the binding signal was 0.286 % of ANNNNAAN 8-mers.
As for AATGGAAT, the binding signal is 0.212 % of ANNNNAAN 8-mers.
For the sequence ATCTCAAG, the binding signal was 0.0368 % of ANNNNAAN 8-mers.
AAAGCAAG: the binding signal is 0.0368 % of ANNNNAAN 8-mers.
As for AGGAGAAC, the binding signal was 0.0363 % of ANNNNAAN 8-mers.
As for ACATCAAC, the binding signal was 0.0253 % of ANNNNAAN 8-mers.
In the case of ATCGAAAG, the binding signal is 0.0288 % of ANNNNAAN 8-mers.
Regarding AATGTAAA, the binding signal is 0.509 % of ANNNNAAN 8-mers.
For the sequence ACAAAAAG, the binding signal is 0.0489 % of ANNNNAAN 8-mers.
Regarding ATAACAAG, the binding signal was 0.0621 % of ANNNNAAN 8-mers.
ATTCCAAG: the binding signal is 0.0512 % of ANNNNAAN 8-mers.
The same measure, in the same setting: under ACGAGAAT stands 0.0547 % of ANNNNAAN 8-mers; under ATTACAAG, 0.0875 % of ANNNNAAN 8-mers; under ATCCAAAG, 0.0397 % of ANNNNAAN 8-mers.
For the sequence ATGACAAG, the binding signal is 0.0351 % of ANNNNAAN 8-mers.
For the sequence ATATCAAT, the binding signal is 0.139 % of ANNNNAAN 8-mers.
On the same count and under the same terms, the figure for ATTATAAG is 0.163 % of ANNNNAAN 8-mers.

Another test has as its target POU1 (OCT1 POU domain);BOB1 (OBF1, OCA-B) (human;human, UniProt P14859;Q16633 260-458;1-256, |). The test can be described thus: EMSA-SELEX-seq; with BOB1 (ternary complex band); 20 mM Tris-HCl pH 7.6, 140 mM NaCl, 10% glycerol, 0.5 mM EDTA, 0.05% Triton X-100, 0.1 mg/mL BSA, 0.1 mg/mL poly(dI-dC), 5 mM DTT, room temperature, 20 min; high values mean tight binding. Conditions: protein: recombinant;recombinant; copies: 1;1; dsDNA, one strand shown. The method, boiled down:
as §1
ATGTTAAA: the binding signal is 0.0956 % of ANNNNAAN 8-mers.
Same read-out and setting: under ACGCGAAC stands 0.0109 % of ANNNNAAN 8-mers; under ATTAGAAC, 0.0355 % of ANNNNAAN 8-mers; under AGAATAAC, 0.0312 % of ANNNNAAN 8-mers.
With ACAGGAAA, the binding signal was 0.0702 % of ANNNNAAN 8-mers.
AATAGAAT: the binding signal is 0.0921 % of ANNNNAAN 8-mers.
For ATGCCAAA, the binding signal is 0.0464 % of ANNNNAAN 8-mers.
With AATACAAC, the binding signal was 0.0336 % of ANNNNAAN 8-mers.
On to AGCATAAG, for which the binding signal was 0.0441 % of ANNNNAAN 8-mers.
Take AGATCAAT: the binding signal was 0.0355 % of ANNNNAAN 8-mers.
With ATCCAAAC, the binding signal is 0.0343 % of ANNNNAAN 8-mers.
Turning to AGAGTAAT, the binding signal was 0.0499 % of ANNNNAAN 8-mers.
The same measure, in the same setting: under AAAACAAT stands 0.0913 % of ANNNNAAN 8-mers; under ACCTTAAG, 0.0187 % of ANNNNAAN 8-mers.
Regarding ACTTTAAA, the binding signal is 0.0652 % of ANNNNAAN 8-mers.
Turning to ACGGTAAT, the binding signal is 0.0741 % of ANNNNAAN 8-mers.
On the same count and under the same terms, under AACTGAAA stands 0.0382 % of ANNNNAAN 8-mers; under AAGCGAAG, 0.0238 % of ANNNNAAN 8-mers; under AGTTCAAA, 0.0386 % of ANNNNAAN 8-mers.
For ACGGGAAC, the binding signal was 0.0215 % of ANNNNAAN 8-mers.
Same read-out and setting: the figure for AGTCGAAA is 0.0324 % of ANNNNAAN 8-mers; for AGCAAAAC it is 0.0792 % of ANNNNAAN 8-mers; for AATATAAT it is 0.137 % of ANNNNAAN 8-mers.
Turning to AATGGAAT, the binding signal was 0.125 % of ANNNNAAN 8-mers.
Same read-out and setting: the figure for ATCTCAAG is 0.039 % of ANNNNAAN 8-mers; for AAAGCAAG it is 0.0457 % of ANNNNAAN 8-mers; for AGGAGAAC it is 0.0261 % of ANNNNAAN 8-mers.
For ACATCAAC, the binding signal was 0.0211 % of ANNNNAAN 8-mers.
Still for that read-out and setting: under ATCGAAAG stands 0.0379 % of ANNNNAAN 8-mers; under AATGTAAA, 0.547 % of ANNNNAAN 8-mers; under ACAAAAAG, 0.0683 % of ANNNNAAN 8-mers.
As for ATAACAAG, the binding signal was 0.0355 % of ANNNNAAN 8-mers.
Same read-out and setting: under ATTCCAAG stands 0.032 % of ANNNNAAN 8-mers; under ACGAGAAT, 0.0347 % of ANNNNAAN 8-mers; under ATTACAAG, 0.048 % of ANNNNAAN 8-mers.
As for ATCCAAAG, the binding signal is 0.0566 % of ANNNNAAN 8-mers.
Still for that read-out and setting: the figure for ATGACAAG is 0.0336 % of ANNNNAAN 8-mers; for ATATCAAT it is 0.0804 % of ANNNNAAN 8-mers; for ATTATAAG it is 0.0843 % of ANNNNAAN 8-mers.
